Results: PubChem BioAssay

target: Pro-neuregulin-1, membrane-bound isoform (Homo sapiens) (UniProt Q02297); assay: small molecules binding neuregulin-1 protein – biochemical, small-molecule microarray, fluorescence 635/667, psychiatric disease protein project, primary screen (AID 1075); conditions: NRG1 binding, 635 nm fluorescence, higher = more signal;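 also: score combines 667 nm spot fluorescence with signal to noise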
Sequence (Q02297 whole entry, looked up, canonical isoform): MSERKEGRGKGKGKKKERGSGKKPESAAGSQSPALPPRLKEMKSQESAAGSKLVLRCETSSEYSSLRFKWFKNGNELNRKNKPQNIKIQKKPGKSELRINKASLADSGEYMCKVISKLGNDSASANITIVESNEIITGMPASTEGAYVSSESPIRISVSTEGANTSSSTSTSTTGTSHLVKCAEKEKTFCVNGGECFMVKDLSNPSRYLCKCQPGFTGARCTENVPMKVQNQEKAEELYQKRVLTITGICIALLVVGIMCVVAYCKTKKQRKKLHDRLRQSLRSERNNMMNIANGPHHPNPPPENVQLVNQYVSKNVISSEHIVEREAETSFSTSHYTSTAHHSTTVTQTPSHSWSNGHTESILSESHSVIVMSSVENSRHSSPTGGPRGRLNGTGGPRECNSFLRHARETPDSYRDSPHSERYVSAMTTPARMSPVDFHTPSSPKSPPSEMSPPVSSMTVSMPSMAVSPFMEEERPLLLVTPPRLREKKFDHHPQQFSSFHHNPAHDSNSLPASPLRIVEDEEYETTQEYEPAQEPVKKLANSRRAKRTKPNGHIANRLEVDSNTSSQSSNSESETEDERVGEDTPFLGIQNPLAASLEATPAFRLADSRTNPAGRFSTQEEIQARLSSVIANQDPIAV

Which composite z-score does the source give for `COCC(=C=CC[C@@H](O)c1ccccc1OCCO)C[C@@H](O)c1ccccn1` here?
Its composite z-score is 1.21.

For `COc1ccc([Si](C)(C)[C@H]2[C@H](CCO)O[C@@]3(C(=O)N(Cc4cccc(N5CCOC5=O)c4)c4ccccc43)[C@@H]2C)cc1`, which composite z-score is on record?
The composite z-score was 0.843.

With `COC(=O)C(CC#Cc1ccc2c(c1)[C@]1(C(=O)N2)[C@H](C(=O)N2CCc3cc(OC)c(OC)cc3C2)[C@H]2C(=O)O[C@H](c3ccccc3)[C@H](c3ccccc3)N2[C@@H]1c1ccc(O)cc1)C(=O)OC` as the molecule, how does the composite z-score read?
The composite z-score was 1.69.

For `COc1ccc([Si](C)(C)[C@H]2[C@H](CCn3cc(CCO)nn3)O[C@@]3(C(=O)N(Cc4cccc(N5C(=O)c6cccc7cccc5c67)c4)c4ccccc43)[C@@H]2C)cc1`, which composite z-score is on record?
Its composite z-score is 0.772.

`C[C@H]1ON(c2ccccc2)[C@@H](c2ccccc2)[C@@H]1C(=O)N1C(=O)OC[C@@H]1c1ccccc1` was tested. Which composite z-score did it give?
The composite z-score was 0.211.

How did the composite z-score turn out when `COc1ccc(C#Cc2ccc3c(c2)[C@]2(C(=O)N3)[C@H](C(=O)O)[C@H]3C(=O)O[C@H](c4ccccc4)[C@H](c4ccccc4)N3[C@@H]2c2ccc(OCCO)cc2)cc1` was run?
The composite z-score was 1.88.

With `C=CCC(OC(C)=O)[C@@H]1[C@@H](N(Cc2ccc(-c3ccccc3)cc2)C(=O)Cc2ccc(OC)cc2)c2cc(OCCCO)ccc2N1C(=O)c1ccc(-c2ccccc2)cc1` (some centres not stated) as the molecule, how does the composite z-score read?
The composite z-score was 0.275.

`Cc1ccc(S[C@]2(C(=O)NCC(C)C)CC(=O)N(C3CCCCC3)[C@@H]2c2ccc(CO)cc2I)cc1` was tested. Which composite z-score did it give?
The composite z-score was 1.42.

`COC(=O)C(CC#Cc1ccc2c(c1)[C@]1(C(=O)N2)[C@H](c2ccc(OCCO)cc2)N2[C@H](c3ccccc3)[C@H](c3ccccc3)OC(=O)[C@H]2[C@@H]1C(=O)O)C(=O)OC` was tested. Which composite z-score did it give?
The composite z-score was 2.03.

`[N-]=[N+]=NCc1ccccc1C[C@@]1(C(=O)NCCN2CCOCC2)N=C(c2ccc(OCCCO)cc2)O[C@@H]1c1ccccc1CN=[N+]=[N-]` was tested. Which composite z-score did it give?
Its composite z-score is 1.27.

Which composite z-score does the source give for `C[C@]12C(=O)N(CCCO)[C@@H]3C(=O)N(c4ccc(Cl)cc4)CC=CC31O[C@@H]1/C=C\CCCOC(=O)C12` (some centres not stated) here?
The composite z-score was -0.0724.

For `CCCCC(O)C1C=CC2C(=O)N(Cc3ccccc3)C(=O)C2N1n1cnnc1` (configuration not stated), which composite z-score is on record?
The composite z-score was 1.1.

For `Cc1ccccc1C(O)C1C=CC2C(=O)N(C)C(=O)C2N1Nc1ccc([N+](=O)[O-])cc1[N+](=O)[O-]` (configuration not stated), which composite z-score is on record?
Its composite z-score is 1.65.

Which composite z-score does the source give for `COCCOC(=O)N1C(=O)[C@@]2(c3cc(C#Cc4ccc(OC)cc4)ccc31)[C@H](C(=O)N1CCc3cc(OC)c(OC)cc3C1)[C@H]1C(=O)O[C@H](c3ccccc3)[C@H](c3ccccc3)N1[C@@H]2c1ccc(OCCO)cc1` here?
Its composite z-score is 0.62.

With `O=c1c2ccc(Br)cc2nc(-c2ccccc2)n1Cc1cccc(O)c1` as the molecule, how does the composite z-score read?
Its composite z-score is 1.81.

`Cc1ccc(S[C@]2(C(=O)NCCN3CCOCC3)CC(=O)N(C3Cc4ccccc4C3)[C@@H]2c2ccc(CO)cc2)cc1` was tested. Which composite z-score did it give?
Its composite z-score is 1.72.

How did the composite z-score turn out when `C=CC[C@@]1(C(=O)NCCN2CCOCC2)N=C(c2ccc(OCCCO)cc2)O[C@@H]1c1ccccc1` was run?
The composite z-score was 0.595.

With `C[C@H]1NC(=O)C([C@@H](C)OCc2ccccc2)NC(=O)[C@@]23C(=O)N[C@@H](Cc4ccccc4)C2[C@H](C)[C@@]2(C)O[C@H]2C3/C=C/CC/C=C/CNC1=O` (some centres not stated) as the molecule, how does the composite z-score read?
The composite z-score was -0.178.

How did the composite z-score turn out when `C/C=C/[C@@H](CCn1cc([C@H](O)c2ccccc2)nn1)[Si](C)(C)c1ccc(OC)cc1` was run?
Its composite z-score is 1.29.

How did the composite z-score turn out when `CCCC=C(CCC)[C@@H](NC(=O)Cc1ccccc1)c1ccc(C(=O)OC)cc1` was run?
Its composite z-score is 0.807.

With `C=C(COC)/C(=C/C[C@@H](OC(=O)c1ccncc1)c1cccc(OCCO)c1)c1cc(C(=O)OC)ccc1OC` as the molecule, how does the composite z-score read?
Its composite z-score is -0.142.

For `COc1cc(NN2C(C(O)c3ccc(I)cc3)C=CC3C(=O)N(C)C(=O)C32)cc(OC)c1OC` (configuration not stated), which composite z-score is on record?
Its composite z-score is 1.96.

For `COCCCNC(=O)[C@@]1(Cc2ccccc2CN=[N+]=[N-])N=C(c2ccc(OCCCO)cc2)O[C@H]1c1ccccc1N=[N+]=[N-]`, which composite z-score is on record?
Its composite z-score is 0.765.

How did the composite z-score turn out when `O=C(CS)NCCCCCNC(=O)[C@@H]1C[C@@H]2C(=O)N3CCC[C@H]3C(=O)N2[C@@H]1c1ccc(O)cc1` was run?
The composite z-score was 0.33.

Which composite z-score does the source give for `Cc1cc(C)c(C(O)C2C=CC3C(=O)N(c4ccccc4)C(=O)C3N2Nc2ccc([N+](=O)[O-])cc2)c(C)c1` (configuration not stated) here?
The composite z-score was 1.9.

With `C=C[C@H](C)[C@H](OC(=O)Nc1ccc(SC)cc1)c1ccc(O)c2ccccc12` as the molecule, how does the composite z-score read?
The composite z-score was 0.583.

Which composite z-score does the source give for `COC(=O)C(CC#Cc1ccc2c(c1)[C@]1(C(=O)N2)[C@H](C(=O)N2CCc3cc(OC)c(OC)cc3C2)[C@H]2C(=O)O[C@H](c3ccccc3)[C@H](c3ccccc3)N2[C@@H]1c1ccc(OCCO)cc1)C(=O)OC` here?
The composite z-score was 1.75.
